Molecules are shown by their SMILES. “And” between values parts separate entries of the source, which are not always exact repeats. Identical values can stand only once. Results filed as inconclusive are left out. The source holds several records for some structures; these can differ, active in one and inactive in another. The source made the active and inactive calls. Unless noted, calls come from the whole dose curve; as a rule, active = well fitted curve in the direction sought with a large enough effect in the repeat runs; inconclusive = weak or mixed curves; inactive = no such curve, though single readings can be large; an effect the other way counts as inactive or inconclusive.

The nature of assay [1]: qHTS assay for small molecules that induce genotoxicity in human embryonic kidney cells expressing luciferase-tagged ATAD5 (AID 651632). Note: nearly all actives have a fitted effect of over 15% in size. Note: potency is the fitted concentration of half-maximal effect. In outline:
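Reporter cells (HEK293T) express luciferase-tagged ATAD5, a protein that accumulates after DNA damage. Treat 16 hr at 37C/5% CO2, add Amplite, wait 30 min at RT, and read luminescence.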

A short description of assay [2]: qHTS assay for small molecule agonists of the p53 signaling pathway - cell viability (AID 651633; calls by dose curve; note: nearly all actives have a fitted effect of over 30% in size; note: potency is the fitted concentration of half-maximal effect). The procedure, abridged: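 p53RE-bla cells, seeded at 4,000 per well and rested 5 h at 37 C/5% CO2, received compounds in DMSO for 16 h at 37 C. CellTiter-Glo was then added, and luminescence was read after 30 min at room temperature to gauge cytotoxicity.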
(In general: Quantitative high-throughput screening tests each substance at several concentrations.)

Assay [3] can be described thus: qHTS assay for small molecule disruptors of the mitochondrial membrane potential - cell viability (AID 720634; calls by dose curve; note: nearly all actives have a fitted effect of over 20% in size; note: potency is the fitted concentration of half-maximal effect). The procedure, abridged:
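Measuring cytotoxicity alongside mitochondrial potential, the screen quantified ATP by luminescence in HepG2 cells after 1 hr compound incubation and a 30 min room-temperature CellTiter-Glo step.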

Assay [4] in a line: qHTS assay to test for compound auto fluorescence at 535 nm (green) in HepG2 cells (AID 720675).
Assay [5] can be described thus: qHTS assay to test for compound auto fluorescence at 590 nm (red) in HEK293 cells (AID 720679). The procedure, abridged:
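Using HEK293 cells at 2,000 per well, the screen added 23 nL of each compound after cell attachment and incubated overnight (37C, 5% CO2). The plate reader then captured red-label fluorescence, Ex/Em 540/590nm.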

Assay [6] in a line: qHTS assay to test for compound auto fluorescence at 460 nm (blue) in HEK293 cell free culture (AID 720681). The procedure, abridged:
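Test compounds were pinned into cell-free culture medium (DMEM with 10% FBS) and fluorescence was read directly at Ex/Em 405/460 nm. Signals were expressed as fluorescence equivalents of triamterene, with DMSO vehicle as control.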

The nature of assay [7]: qHTS assay to test for compound auto fluorescence at 535 nm (green) in HEK293 cell free culture (AID 720682). In outline:
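Fluorescein serves as the green reference fluorophore; each compound's intrinsic emission at 535 nm (excitation 485 nm) is reported as an equivalent amount of that dye, measured in serum-containing DMEM without cells.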

Assay [8] can be described thus: qHTS assay to test for compound auto fluorescence at 590 nm (red) in HepG2 cell free culture (AID 720684). The procedure, abridged:
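Red fluorescence (540 nm excitation, 590 nm emission) was measured after compound transfer into cell-free MEM supplemented with 10% FBS. Values are equivalencies against Rose Bengal sodium.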

Assay [9] is described as follows: qHTS assay to test for compound auto fluorescence at 460 nm (blue) in HepG2 cell free culture (AID 720685). In outline:
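Compound (23 nL) or DMSO pinned into cell-free MEM with 10% FBS; blue fluorescence read at 405/460 nm excitation/emission, expressed as auto-fluorescence equivalency to triamterene.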

The nature of assay [10]: qHTS assay to test for compound auto fluorescence at 535 nm (green) in HepG2 cell free culture (AID 720686).
A short description of assay [11]: qHTS assay to test for compound auto fluorescence at 460 nm (blue) in HepG2 cells (AID 720687). In outline:
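Cells (2,000/well in MEM with 10% FBS) attached overnight at 37 C, then were exposed to compound or DMSO for 1 hr at 37 C, 5% CO2. Fluorescence read at Ex/Em 405/460 nm, expressed as triamterene-equivalent signal.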

The nature of assay [12]: qHTS assay to identify small molecule antagonists of the androgen receptor (AR) signaling pathway - cell viability counter screen (AID 743033; note: nearly all actives have a fitted effect of over 45% in size; note: potency is the fitted concentration of half-maximal effect).
Assay [13] can be described thus: qHTS assay to identify small molecule antagonists of the androgen receptor (AR) signaling pathway using the MDA cell line - cell viability counter screen (AID 743041; note: nearly all actives have a fitted effect of over 45% in size; note: potency is the fitted concentration of half-maximal effect). The procedure, abridged:
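MDA-kb2 AR-luc human breast carcinoma cells (MMTV-luciferase, AR/GR responsive) were treated with compounds plus R1881 agonist for 16 h at 37 °C. Viability was read as CellTiter-Fluor fluorescence in the same wells as the reporter assay.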

Assay [14] in a line: qHTS assay to identify small molecule antagonists of the estrogen receptor alpha (ER-alpha) signaling pathway - cell viability counter screen (AID 743074; calls by dose curve;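 note: HEK293 cells carrying ER-alpha-UAS-bla reporter stimulated with 17beta-estradiol; nearly all actives have a fitted effect of over 45% in size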; note: potency is the fitted concentration of half-maximal effect).
Assay [15] is described as follows: qHTS assay to identify small molecule antagonists of the estrogen receptor alpha (ER-alpha) signaling pathway using the BG1 cell line - cell viability counter screen (AID 743081).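 Note: compound given together with 17beta-estradiol as the ER stimulus; series mostly up to about 70 µM; nearly all actives have a fitted effect of over 45% in size.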
In the next assay the target is Aromatase (Homo sapiens) (UniProt P11511). The assay is described as follows: qHTS assay to identify aromatase inhibitors (AID 743083). Note: nearly all actives have a fitted effect of over 55% in size. Note: potency is the fitted concentration of half-maximal effect.
The nature of assay [16]: qHTS assay to identify aromatase inhibitors - cell viability counter screen (AID 743084).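 Note: cells stimulated with testosterone during compound exposure; nearly all actives have a fitted effect of over 55% in size.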 Note: potency is the fitted concentration of half-maximal effect.
Assay [17] addresses Aryl hydrocarbon receptor (Homo sapiens) (UniProt P35869). The assay is described as follows: qHTS assay to identify small molecule that activate the aryl hydrocarbon receptor (AhR) signaling pathway (AID 743085).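 Note: HG2L7.5c1 human HepG2 liver cells with stably integrated DRE-driven firefly reporter; series mostly up to about 70 µM; nearly all actives have a fitted effect of over 15% in size.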 The procedure, abridged: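 Cell line HG2L7.5c1 (human hepatoma, 20× DRE-luc). Plated, 5 h 37C, compound/DMSO added, 24 h 37C. CellTiter-Fluor 30 min 37C → fluorescence; then ONE-Glo 30 min RT → luminescence.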

Assay [18] is described as follows: qHTS assay to identify small molecule phospholipidosis (PLD) inducers (AID 1259344; active = well fitted curve in the direction sought with a large enough effect; an effect the other way counts as inactive or inconclusive). The procedure, abridged: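 HepG2 cells on collagen I, attached 4 h at 37 C, were co-treated with compound and LipidTOX Red dye for 24 h at 37 C, then fixed with paraformaldehyde plus Hoechst 33342 and imaged by high-content microscopy for phospholipid accumulation.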
Assay [19] addresses Nuclear receptor subfamily 1 group I member 2 (Rattus norvegicus) (UniProt Q9R1A7). Nature of the assay: Rat pregnane X receptor (rPXR) activation by small molecules, qHTS assay (AID 1346983). Note: nearly all actives have a fitted effect of over 20% in size. Conditions: rPXR luciferase reporter cells, One-Glo luminescence, 24 h; max activation: stronger effect = higher value. The procedure, abridged: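 Cell-based rPXR luciferase reporter assay, 2,000 cells per well, rested 5hr at 37 C before compound addition in DMSO, then 24 hr at 37 C. One-Glo reagent was added and luminescence read after 30 min at room temperature.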
% is set by controls: 0 for no effect and ±100 for the full control effect.

Sequence of Aromatase (Homo sapiens) (P11511 whole entry, looked up): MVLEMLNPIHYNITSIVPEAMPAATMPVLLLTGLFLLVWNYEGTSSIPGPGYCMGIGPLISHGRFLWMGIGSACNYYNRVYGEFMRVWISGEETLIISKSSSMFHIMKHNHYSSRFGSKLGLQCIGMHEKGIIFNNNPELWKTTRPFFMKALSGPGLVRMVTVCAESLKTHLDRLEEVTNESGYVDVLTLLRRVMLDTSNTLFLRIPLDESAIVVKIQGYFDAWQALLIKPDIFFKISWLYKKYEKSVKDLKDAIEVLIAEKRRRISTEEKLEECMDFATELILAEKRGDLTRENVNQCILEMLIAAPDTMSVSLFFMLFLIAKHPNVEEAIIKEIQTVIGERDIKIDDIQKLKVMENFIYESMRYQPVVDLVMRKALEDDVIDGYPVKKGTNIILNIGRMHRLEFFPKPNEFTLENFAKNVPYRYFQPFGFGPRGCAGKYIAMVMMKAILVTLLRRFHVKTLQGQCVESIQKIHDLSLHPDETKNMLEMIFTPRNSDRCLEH
Sequence of Aryl hydrocarbon receptor (Homo sapiens) (P35869 whole entry, looked up): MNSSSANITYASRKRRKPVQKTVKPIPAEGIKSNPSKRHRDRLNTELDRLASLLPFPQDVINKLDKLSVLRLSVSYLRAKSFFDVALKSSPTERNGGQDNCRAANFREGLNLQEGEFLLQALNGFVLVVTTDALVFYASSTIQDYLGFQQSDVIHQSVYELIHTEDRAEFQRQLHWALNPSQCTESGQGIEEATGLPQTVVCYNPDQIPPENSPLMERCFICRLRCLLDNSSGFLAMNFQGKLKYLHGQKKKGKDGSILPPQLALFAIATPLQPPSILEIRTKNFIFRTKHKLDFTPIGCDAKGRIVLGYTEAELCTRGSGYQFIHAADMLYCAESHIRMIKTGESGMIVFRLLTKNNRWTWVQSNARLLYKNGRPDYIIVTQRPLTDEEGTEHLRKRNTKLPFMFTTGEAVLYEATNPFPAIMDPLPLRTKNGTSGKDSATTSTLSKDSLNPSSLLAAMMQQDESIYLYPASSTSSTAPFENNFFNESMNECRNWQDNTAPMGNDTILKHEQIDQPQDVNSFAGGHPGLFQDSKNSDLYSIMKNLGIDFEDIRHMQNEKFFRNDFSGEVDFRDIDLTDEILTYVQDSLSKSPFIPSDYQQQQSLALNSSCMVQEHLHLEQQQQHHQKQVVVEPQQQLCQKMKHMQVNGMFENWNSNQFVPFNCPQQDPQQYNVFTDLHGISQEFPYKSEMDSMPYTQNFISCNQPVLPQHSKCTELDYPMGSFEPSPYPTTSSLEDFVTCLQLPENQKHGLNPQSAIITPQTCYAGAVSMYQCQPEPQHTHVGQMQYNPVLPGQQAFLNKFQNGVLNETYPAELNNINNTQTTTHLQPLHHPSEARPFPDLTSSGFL
Sequence of Nuclear receptor subfamily 1 group I member 2 (Rattus norvegicus) (Q9R1A7 whole entry, looked up): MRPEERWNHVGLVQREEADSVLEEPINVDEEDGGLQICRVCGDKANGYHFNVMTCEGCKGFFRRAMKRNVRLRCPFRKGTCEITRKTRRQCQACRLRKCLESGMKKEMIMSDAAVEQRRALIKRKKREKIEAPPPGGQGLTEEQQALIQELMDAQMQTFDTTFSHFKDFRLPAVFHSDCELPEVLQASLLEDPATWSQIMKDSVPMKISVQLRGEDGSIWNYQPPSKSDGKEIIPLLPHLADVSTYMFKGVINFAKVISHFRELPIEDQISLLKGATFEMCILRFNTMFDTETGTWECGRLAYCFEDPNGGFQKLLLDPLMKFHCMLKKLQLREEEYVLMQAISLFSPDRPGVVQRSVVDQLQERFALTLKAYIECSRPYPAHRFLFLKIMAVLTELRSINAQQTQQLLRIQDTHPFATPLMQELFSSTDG

With `COc1ccc2c3c1O[C@H]1[C@@H](O)C=C[C@H]4[C@@H](C2)NCC[C@@]341`, the Potency result in assay [1], in [2], in [3], in [4], in assay [6] and in assay [7] was “inactive” in each case. The Potency entry in [9], in assay [10], in [11], in [12], in assay [13] and in assay [14] was “inactive” throughout. The Potency entry (in assay [15]; with Aromatase (Homo sapiens); in assay [16]; in assay [17]; in assay [18]) was “inactive” each time. Besides, the result in [5] and in assay [8] was inactive. Moreover, the max activation in assay [19] is -0.689% (inactive).
With `C[C@@H](Cc1ccccc1)N(C)C`, the Potency entry in assay [1], in [2], in assay [3], in assay [4], in [6] and in [7] was “inactive” each time. For the same compound, the Potency result in [9], in [10], in assay [11], in assay [12], in assay [13] and in assay [14] was “inactive” throughout. Besides, the Potency result (in assay [15]; in the assay with Aromatase (Homo sapiens); in [16]; in assay [17]; in assay [18]) was “inactive” throughout. Moreover, the compound was called inactive in assay [5] and in assay [8]. Also, the max activation in [19] was -2.61% (inactive).
Regarding `Oc1cc[c]([Hg][Cl])cc1`, the Potency was 4.22 µM (active) and 8.41 µM (active) in [1]; 9.44 µM (active) and 16.8 µM (active) in assay [2]; 16.8 µM (active) in assay [3]; 7.56 µM (active) and 19 µM (active) in [12]; 11.9 µM (active) and 13.3 µM (active) in assay [13]; 21.3 µM (active) and inactive in assay [14]. Besides, the Potency is 6.68 µM (active) and 13.3 µM (active) with Aromatase (Homo sapiens); 6.68 µM (active) and 11.9 µM (active) in assay [16]. Besides, the Potency entry in [4], in assay [6], in [9], in assay [10], in assay [11] and in assay [15] was “inactive” throughout. Moreover, the Potency entry in [17] and in assay [18] was “inactive” each time. In addition, the result in [5] and in assay [8] was inactive. In addition, the max activation in [19] is -21.4% (inactive).
In the case of `C[C@]12CCC(=O)C=C1C=C[C@@H]1[C@@H]2CC[C@@]2(C)[C@H]1CC[C@@]2(O)CCC(=O)O`, the Potency result in assay [1], in [2], in [3], in [4], in assay [6] and in assay [9] was “inactive” throughout. The Potency result (in [10]; in [11]; in assay [12]; in [13]; in assay [15]; in the assay with Aromatase (Homo sapiens)) was “inactive” in each case. Moreover, the Potency result in [16], in assay [17] and in assay [18] was “inactive” throughout. Besides, the call in assay [5] and in assay [8] was inactive. Further, in [19], the max activation was 4.24% (inactive).
Consider `N#CC1(N2CCCCC2)CCCCC1`, for which the Potency result in [1], in [2], in assay [3], in assay [4], in assay [6] and in assay [7] was “inactive” in each case. The Potency entry in assay [9], in [10], in [11], in assay [12], in assay [13] and in assay [14] was “inactive” in each case. The Potency entry (in assay [15]; with Aromatase (Homo sapiens); in assay [16]; in assay [17]; in [18]) was “inactive” in each case. Further, the outcome in assay [5] and in assay [8] was inactive. The max activation in assay [19] was -1.32% (inactive).
Take `O=C(CS(=O)C(c1ccccc1)c1ccccc1)NO` (stereo unspecified): the Potency entry in assay [1], in [2], in assay [3], in assay [4], in assay [6] and in assay [7] was “inactive” each time. Further, the Potency result in assay [9], in assay [10], in assay [11], in assay [13], in assay [14] and in assay [15] was “inactive” each time. Moreover, the Potency result (with Aromatase (Homo sapiens); in assay [16]; in assay [17]; in assay [18]) was “inactive” throughout. For the same compound, the compound was called inactive in assay [5] and in assay [8]. For the same compound, the max activation in [19] was -2.68% (inactive).
